# Screening results deposited in PubChem BioAssay by National Center for Advancing Translational Sciences (NCATS).
# RE007 growth inh = less growth of the S. pombe RE007 Vpr strain. S. pombe RE007 Vpr strain, BacTiter-Glo ATP luminescence, 24 h. Potency, µM (highest dose often 92.2 µM), for the others: top-dose activity change, negative = less growth, usual class: inhibitors. hit rate 0.21% among 360,000. AID 651644; active means well fitted falling curve with a large enough effect; inconclusive means small, poorly fitted or top-dose-only effect; inactive means no such curve, though single readings can be large or run the other way; further: on the % scale 0 is the no-effect control and ±100 the full control effect; nearly all actives have a fitted effect of over 50% in size
#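 Fission yeast RE007 carrying one integrated HIV-1 vpr copy, seeded at OD 0.01 in PMG+AL medium with 23 nL pinned compound. Grown 24 h at 30 degrees; viability read by BacTiter-Glo luminescence after 5 min.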
# NS1 inh = influenza NS1 inhibition. Potency, µM (highest dose often 46.1 µM), without a hit: top-dose activity, positive = more growth. hit rate 0.4% among 270,000; calls by dose curve; further: actives are rising curves; nearly all actives have a fitted effect of over 50% in size
#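 OD600 was taken as the measure of yeast growth restored by compound in an NS1-expressing S. cerevisiae strain. Cells had been washed out of glucose medium and diluted 1:100 into galactose -URA medium, pH 6.0.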
# Pf growth 48h = P. falciparum growth inhibition at 48 hours (one generation). P. falciparum luciferase growth in erythrocytes, 48 h. Potency, µM (series often up to 28.7 µM), for the others: top-dose activity change, negative = inhibition, most hits filed as inhibitors. hit rate 5.9% among 310,000; further: on the % scale 0 is the no-effect control and ±100 the full control effect
#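 Compounds are pin-transferred into medium, infected erythrocytes (2% hematocrit, 0.1% parasitemia final) are added, and plates sit one parasite generation at 37 C in 5% CO2. Detection reagent is then added and luminescence measured.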
# Pf growth 96h = P. falciparum growth inhibition at 96 hours; AID 504834; Potency, µM (series often up to 28.7 µM), without a hit: top-dose activity change, negative = inhibition, most hits filed as inhibitors; P. falciparum luciferase reporter growth, 96 h; hit rate 6.9% among 320,000; further: on the % scale 0 is the no-effect control and ±100 the full control effect
#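 Erythrocytes infected with luciferase-expressing P. falciparum were dispensed at 2% hematocrit and 0.05% parasitemia (final), then incubated with compounds 96 hours at 37 C in 5% CO2. Luminescence after detection reagent addition reported growth.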
# SARS PLP yeast = SARS-CoV PLP inhibition in yeast. S. cerevisiae expressing SARS-CoV PLpro, growth rescue. Potency, µM (doses to about 32.9 µM), for inactives: top-dose activity, positive = growth rescue, most hits filed as activators. hit rate 0.19% among 330,000. AID 485353; calls by dose curve; further: 0% is about no effect; nearly all actives have a fitted effect of over 55% in size
# The depositor's hits bear a star; ? = inconclusive; / = no result given; ! = not confirmed by another sample; [ ] = dose if it differs, or a comment. A selection: hits, their analogues and other compounds. The true share with any hit is near 9.5%. Unless noted, the call rests on the fitted dose curve; in most records, active means well fitted inhibition curve with a large enough effect; inconclusive means small, poorly fitted or top-dose-only effect, or another doubt; inactive means no such curve, though single readings can be large or run the other way. Potency means the concentration at half of the fitted maximal effect.
SMILES,RE007 growth inh,NS1 inh,Pf growth 48h,Pf growth 96h,SARS PLP yeast
CSc1ncccc1C(=O)Nc1cccc(S(=O)(=O)N(C)c2ccccc2)c1,17%,/,9.3µM*,?,8%
Cc1cc(=O)oc2c3c(cc(OCC(=O)N[C@@H](C)C(=O)O)c12)OC(C)(C)CC3,-1%,6%,-17%,12%,-1%
C/C(=N\NC(=O)CN1CCN(S(=O)(=O)c2ccc(C)cc2)CC1)c1ccncc1,-5%,0%,18%,?,0%
COCCN1C(=O)N(c2cccc(OC)c2)C(=O)C1CC(=O)Nc1cccc(F)c1 (configuration not stated),7%,5%,-1%,4.1µM*,-10%
Cc1c(N=C2N=C(NC(=O)c3ccc(F)cc3)c3ccccc32)c(=O)n(-c2ccccc2)n1C,-16%,-4%,7.4µM*,9%[5.75 µM],1%
Cc1cc(-n2c(C)cc(C(=O)COc3cc(F)ccc3[N+](=O)[O-])c2C)no1,4%,/,9.3µM*,?,5%
COc1cc(O)c(CCO)c2c1C(=O)C[C@@H](C)O2,1%,-3%,7%,1.9µM*,-1%
O=C(NCc1ccccc1)C(c1ccc(Cl)cc1)N(C(=O)c1csnn1)C1CC1 (configuration not stated),-8%,8%,-6%,?,3%
CCc1nnc(NC(=O)c2cc(S(=O)(=O)N(C)c3ccc(OC)cc3)ccc2Cl)s1,-20%,-2%,-18%,22%,-6%
C=C(C)Cn1c2ccc(NC(=O)NCCc3ccccc3)cc2c(=O)n1C,5%[18.4 µM],/,/,/,/
CC1CCc2ccccc2N1CC(=O)Nc1cccc(S(=O)(=O)N2CCCC2)c1 (configuration not stated),8%,/,12µM*,?,0%
CCOC(=O)C1(Cc2cccc(Cl)c2)CCCN(C(=O)C(C)(C)C)C1 (configuration not stated),5%,/,-13%,121%,-3%
O=C(NCc1cnn(-c2ccccc2)c1)C1CCC(=O)N(C2CC2)C1 (configuration not stated),14%,-3%,11%,5.2µM*,-4%
CC(C)=CCC1C(=O)N(c2ccccc2)N(c2ccccc2)C1=O,/,/,?,7.6µM*,/
O=C(NCC(F)(F)F)Nc1cccnc1,12%,3%,-19%,15µM*,-14%
CN(c1ccccc1)S(=O)(=O)c1cccc(NC(=O)CCNC(=O)c2ccccc2)c1,-19%,/,9.3µM*,?,0%
CC1CCC2C(C)C(=O)OC3OC4(C)CCC1C32OO4 (configuration not stated),-11%,-53%,0.0033µM*,16%,-2%
O=C(CC1CCCC1)Nc1ccc(Cl)c(S(=O)(=O)N2CCOCC2)c1,5%,/,/,/,0%
CCC(=O)Nc1cccc(NC(=O)c2ccccc2Br)c1,-2%,8%,33%,-7%,-5%
COC(=O)CNC(c1ccccc1)c1cc(C)ccc1NC(=O)CNC(=O)OCc1ccccc1 (configuration not stated),1%,-26%,13µM*,/,-5%
COc1ccc(CCNC(=O)CSc2cn(Cc3cccc(C)c3)c3ccccc23)cc1OC,24%,23%,?,9.3µM*,-8%
COc1ccc(Cc2c3cc(OC)c(OC)cc3cc[n+]2C)cc1OC,-9%,2%,?,8.3µM*,-1%
OCC[C@@H]1C[C@H](O)[C@@H](O)[C@@]2(Cc3ccccc3O2)O1,-7%,-2%,37%,49%,0%
COc1ccc(C(=O)C2CCCN(Cc3cccn3-c3ccc(Cl)cn3)C2)c(OC)c1 (configuration not stated),-4%,-6%,4.1µM*,15%,-3%
C=CCCCCCCCCC(=O)NNC1=CC(=O)CC(C)(C)C1,0%,24%,0%,-24%,3%
SMILES,RE007 growth inh,NS1 inh,Pf growth 48h,Pf growth 96h,SARS PLP yeast
Cc1ccccc1NC(=O)Cc1nc(COC(=O)c2ccc([N+](=O)[O-])cc2)cs1,6%,/,18%,26%,3%
COc1ccc(C(=O)NNC(=O)C2CCN(S(=O)(=O)c3ccc(C)cc3)CC2)cc1,-9%,0%,-25%,?,0%
Cc1cc(CNC(=O)c2ccc3nc(Cc4ccccc4F)oc3c2)nn1C,5%,-18%,14%,2.1µM*,10%
CC1(c2cc(F)ccc2F)NC(=O)N(CC(=O)Nc2cccc(S(=O)(=O)N3CCCC3)c2)C1=O (configuration not stated),-5%,/,12µM*,?,0%
CCn1c(SCC(=O)c2ccccc2)nnc1-c1ccoc1C,-6%,-6%,46%,0%,-4%
O=C(NC1CC1(c1ccccc1)c1ccccc1)c1ccccc1 (configuration not stated),-8%,/,/,/,/
CCN1CCN(CCCN(Cc2cccs2)C(=S)Nc2ccccc2C)CC1,-14%,-2%,-17%,-22%,0%
Cc1ccccc1CSc1nn2c(=O)c(C)nnc2s1,9%,/,5.2µM*,?,-3%
CN1CCN(C(=O)C2=C[C@@H](c3csc4ccccc34)C[C@@H](OCc3ccc(CO)cc3)O2)CC1,-6%,1%,?,?,-1%
CCOc1ccc(C(C(=O)NC2CCCCC2)N(C(=O)Cc2cccs2)c2ccc(-n3cnnn3)c(OC)c2)cc1 (configuration not stated),-1%,14%,10µM*,7.4µM*,?
COc1cc2nc(N3CCN(C(=O)OCc4ccccc4)C(C(=O)NC(C)(C)C)C3)nc(N)c2cc1OC (configuration not stated),/,11%,/,/,/
CC(C)c1ccc(OCc2ccc(C(=O)NN3CCN(C)CC3)o2)cc1,1%,2%,85%,?,1%
CCOC(=O)c1ccc(/[N+]([O-])=C/c2ccccc2)cc1,26%,/,161%,194%,-9%
CCN(CC)C(=O)C1=C(C)NC(=S)NC1c1cn(-c2ccccc2)nc1-c1ccc(Cl)cc1 (configuration not stated),-1%,?,4.1µM*,?,4%
CC(Oc1ccc(C(=O)NCCc2ccccc2)cc1)C(=O)O (configuration not stated),10%,1%,39%,/,-6%
CCc1ccc2c(c1)C(NC(C)=O)C(=O)N2CCN1CCOCC1 (configuration not stated),3%,4%,14%,-7%,-2%
CCOC(=O)C1=C(COC(=O)c2ccc([N+](=O)[O-])o2)NC(=O)NC1C (configuration not stated),-1%,/,-3%,-29%,-3%
COC(=O)CN(C#N)c1nc(N(C)C)nc(N(C)C)n1,7%,/,-7%,4.1µM*,-5%
Cc1cc(C(=O)CSc2nc(N)cc(=O)[nH]2)c(C)n1CCc1ccc(F)cc1,13%,12%,2%,3%,1%
C1CCc2c(nnc3c2-c2nonc2CC3)C1,7%,-5%,9%,2.1µM*,2%
COc1ccc(-c2cc(=O)[nH][nH]2)cc1OC,5%,26%,12µM*,/,11%
Cc1nnc(SCC(=O)OC2CC(C)CCC2C(C)C)[nH]c1=O (configuration not stated),-2%,8%,/,/,1%
CCOC(=O)c1sc(NC(=O)c2ccc(S(=O)(=O)N(C)C)cc2)cc1C,-8%[3.69 µM],-1%,/,5.2µM*,7%
CCOC(=O)C(NC(=O)c1ccccc1)(Nc1cc(C)on1)C(F)(F)F (configuration not stated),10%,-8%,19%,5.2µM*,-3%
